The results in this text go back to paper PMC12820563, “FoxP3 forms a head-to-head dimer in vivo and stabilizes its multimerization on adjacent microsatellites”.

Whole data set: some 16,000 sequences, median “rpm ratio (pull-down/input)” near 0.5, cut for the highest 2% near 5.5. Many of the other results were omitted from the sample, so the highest values are more common in it than they were.

This experiment has as its target T1, MBP-FoxP3dN (Mus musculus, UniProt Q99JB6 188-423).
T1 sequence: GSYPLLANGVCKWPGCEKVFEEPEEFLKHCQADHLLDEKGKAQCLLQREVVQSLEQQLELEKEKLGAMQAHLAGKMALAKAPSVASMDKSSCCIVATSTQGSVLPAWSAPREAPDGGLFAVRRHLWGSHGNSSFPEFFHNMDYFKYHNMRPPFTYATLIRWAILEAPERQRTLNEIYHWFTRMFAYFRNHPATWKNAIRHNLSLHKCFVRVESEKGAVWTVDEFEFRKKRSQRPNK
As to the kind of experiment: PD-seq (MBP pull-down with sequencing); 20 mM Tris-HCl pH 7.5, 100 mM NaCl, 1.5 mM MgCl2, 0.4 uM protein, 0.1 uM dsDNA library, 30 min, room temperature, amylose pull-down; high values mean tight binding. The conditions noted are these: protein: recombinant; tags: His6-MBP; chain copies: 2; dsDNA, one strand shown. Summed up:
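A degenerate double-stranded DNA library, filled in with Klenow, was added at 0.1 µM to 0.4 µM His6-MBP-tagged mouse FoxP3 or FoxP1 fragment lacking the N-terminus, expressed in E. coli. Incubation lasted 30 min at room temperature in Tris pH 7.5 buffer with NaCl and MgCl2, after which complexes were collected on amylose resin, washed three times, digested with proteinase K to free the DNA, barcoded by PCR and sequenced by Illumina. Binding is the pooled-replicate reads-per-million enrichment of pull-down over input.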
As to “GATGATTGTTCTCCCAGCTGATGAATTACTTAACTCGAGTAAACAAATTTTCCTAATCTTTCTGTTCAAGCGCCATCTAC”, the binding signal was 0.277 RPM ratio (pull-down/input).
“GATGATTGTTCTCCCAGCTGATGAATTTTGCTTCTCGAGTAAACAAATTTTCCTAATCTTTCTGTTCAAGCGCCATCTAC”: the binding signal was 2.58 RPM ratio (pull-down/input).
The same measure for “GATGATTGTTCTCCCAGCTGATGAATTAGTCCGTTCGAGTAAACAAATTTTCCTAATCTTTCTGTTCAAGCGCCATCTAC”: 0.434 RPM ratio (pull-down/input); for “GATGATTGTTCTCCCAGCTGATGAATTGTACCCATCGAGTAAACAAATTTTCCTAATCTTTCTGTTCAAGCGCCATCTAC”: 0.472 RPM ratio (pull-down/input).
The same measure for “GATGATTGTTCTCCCAGCTGATGAATTGCAGCAATCGAGTAAACAAATTTTCCTAATCTTTCTGTTCAAGCGCCATCTAC”: 2.72 RPM ratio (pull-down/input).
Consider “GATGATTGTTCTCCCAGCTGATGAATTCTAGCATTCGAGTAAACAAATTTTCCTAATCTTTCTGTTCAAGCGCCATCTAC”, for which the binding signal is 5.17 RPM ratio (pull-down/input).
The same measure for “GATGATTGTTCTCCCAGCTGATGAATTCGTGTATTCGAGTAAACAAATTTTCCTAATCTTTCTGTTCAAGCGCCATCTAC”: 2.95 RPM ratio (pull-down/input).
With “GATGATTGTTCTCCCAGCTGATGAATTGATAGATTCGAGTAAACAAATTTTCCTAATCTTTCTGTTCAAGCGCCATCTAC”, the binding signal was 0.495 RPM ratio (pull-down/input).
Under “GATGATTGTTCTCCCAGCTGATGAATTAGTCTGATCGAGTAAACAAATTTTCCTAATCTTTCTGTTCAAGCGCCATCTAC” stands 0.373 RPM ratio (pull-down/input).
For the sequence “GATGATTGTTCTCCCAGCTGATGAATTGCGGTCATCGAGTAAACAAATTTTCCTAATCTTTCTGTTCAAGCGCCATCTAC”, the binding signal is 1.01 RPM ratio (pull-down/input).
Turning to “GATGATTGTTCTCCCAGCTGATGAATTCGCATTGTCGAGTAAACAAATTTTCCTAATCTTTCTGTTCAAGCGCCATCTAC”, the binding signal is 3.91 RPM ratio (pull-down/input).
As for “GATGATTGTTCTCCCAGCTGATGAATTGCTTTTGTCGAGTAAACAAATTTTCCTAATCTTTCTGTTCAAGCGCCATCTAC”, the binding signal was 1.51 RPM ratio (pull-down/input).
Regarding “GATGATTGTTCTCCCAGCTGATGAATTTCGGCATTCGAGTAAACAAATTTTCCTAATCTTTCTGTTCAAGCGCCATCTAC”, the binding signal was 5.76 RPM ratio (pull-down/input).
Take “GATGATTGTTCTCCCAGCTGATGAATTGCATTCTTCGAGTAAACAAATTTTCCTAATCTTTCTGTTCAAGCGCCATCTAC”: the binding signal was 4.62 RPM ratio (pull-down/input).
For “GATGATTGTTCTCCCAGCTGATGAATTTTTGGAGTCGAGTAAACAAATTTTCCTAATCTTTCTGTTCAAGCGCCATCTAC”, the binding signal is 0.23 RPM ratio (pull-down/input).
In the case of “GATGATTGTTCTCCCAGCTGATGAATTTAGGGTATCGAGTAAACAAATTTTCCTAATCTTTCTGTTCAAGCGCCATCTAC”, the binding signal is 1.02 RPM ratio (pull-down/input).
As for “GATGATTGTTCTCCCAGCTGATGAATTAAATCTCTCGAGTAAACAAATTTTCCTAATCTTTCTGTTCAAGCGCCATCTAC”, the binding signal is 0.29 RPM ratio (pull-down/input).
Consider “GATGATTGTTCTCCCAGCTGATGAATTTGTCGTGTCGAGTAAACAAATTTTCCTAATCTTTCTGTTCAAGCGCCATCTAC”, for which the binding signal is 5.6 RPM ratio (pull-down/input).
For “GATGATTGTTCTCCCAGCTGATGAATTTTTTACATCGAGTAAACAAATTTTCCTAATCTTTCTGTTCAAGCGCCATCTAC”, the binding signal was 0.25 RPM ratio (pull-down/input).
As for “GATGATTGTTCTCCCAGCTGATGAATTTGCTTTATCGAGTAAACAAATTTTCCTAATCTTTCTGTTCAAGCGCCATCTAC”, the binding signal was 3.94 RPM ratio (pull-down/input).
In the case of “GATGATTGTTCTCCCAGCTGATGAATTTTGCATGTCGAGTAAACAAATTTTCCTAATCTTTCTGTTCAAGCGCCATCTAC”, the binding signal was 6.69 RPM ratio (pull-down/input).
Under “GATGATTGTTCTCCCAGCTGATGAATTTTGTTTATCGAGTAAACAAATTTTCCTAATCTTTCTGTTCAAGCGCCATCTAC” stands 7.19 RPM ratio (pull-down/input).
“GATGATTGTTCTCCCAGCTGATGAATTAAATACATCGAGTAAACAAATTTTCCTAATCTTTCTGTTCAAGCGCCATCTAC”: the binding signal was 0.687 RPM ratio (pull-down/input).
As for “GATGATTGTTCTCCCAGCTGATGAATTTCGCATCTCGAGTAAACAAATTTTCCTAATCTTTCTGTTCAAGCGCCATCTAC”, the binding signal was 6.74 RPM ratio (pull-down/input).
Under “GATGATTGTTCTCCCAGCTGATGAATTAAGCAGCTCGAGTAAACAAATTTTCCTAATCTTTCTGTTCAAGCGCCATCTAC” stands 1.33 RPM ratio (pull-down/input); under “GATGATTGTTCTCCCAGCTGATGAATTCGGACCATCGAGTAAACAAATTTTCCTAATCTTTCTGTTCAAGCGCCATCTAC”, 0.399 RPM ratio (pull-down/input); under “GATGATTGTTCTCCCAGCTGATGAATTGGTGCTTTCGAGTAAACAAATTTTCCTAATCTTTCTGTTCAAGCGCCATCTAC”, 1.06 RPM ratio (pull-down/input).
“GATGATTGTTCTCCCAGCTGATGAATTGTCTCATTCGAGTAAACAAATTTTCCTAATCTTTCTGTTCAAGCGCCATCTAC”: the binding signal was 0.539 RPM ratio (pull-down/input).
“GATGATTGTTCTCCCAGCTGATGAATTGGGCCGGTCGAGTAAACAAATTTTCCTAATCTTTCTGTTCAAGCGCCATCTAC”: the binding signal is 0.372 RPM ratio (pull-down/input).
As for “GATGATTGTTCTCCCAGCTGATGAATTGGATCGTTCGAGTAAACAAATTTTCCTAATCTTTCTGTTCAAGCGCCATCTAC”, the binding signal was 0.402 RPM ratio (pull-down/input).
For the sequence “GATGATTGTTCTCCCAGCTGATGAATTCCTAACTTCGAGTAAACAAATTTTCCTAATCTTTCTGTTCAAGCGCCATCTAC”, the binding signal is 0.231 RPM ratio (pull-down/input).
